Test [1] addresses Tyrosine-protein kinase Fyn (Homo sapiens) (UniProt P06241). Particulars: at 1 µM.
Test [2] has as its target Tyrosine-protein kinase HCK (Homo sapiens) (UniProt P08631). The note with it: at 0.1 µM.
Test [3] has the same target. The note with it: at 1 µM.
Test [4] concerns the target Insulin-like growth factor 1 receptor (Homo sapiens) (UniProt P08069). Particulars: at 0.1 µM.
Test [5] shares this target. Particulars: at 1 µM.
The target of test [6] is Insulin receptor (Homo sapiens) (UniProt P06213). The note with it: at 0.1 µM.
Test [7] shares this target. Particulars: at 1 µM.
Test [8] deals with Insulin receptor-related protein (Homo sapiens) (UniProt P14616). Particulars: at 0.1 µM.
Chain of Insulin receptor-related protein (Homo sapiens) (P14616 27-742 limits assumed): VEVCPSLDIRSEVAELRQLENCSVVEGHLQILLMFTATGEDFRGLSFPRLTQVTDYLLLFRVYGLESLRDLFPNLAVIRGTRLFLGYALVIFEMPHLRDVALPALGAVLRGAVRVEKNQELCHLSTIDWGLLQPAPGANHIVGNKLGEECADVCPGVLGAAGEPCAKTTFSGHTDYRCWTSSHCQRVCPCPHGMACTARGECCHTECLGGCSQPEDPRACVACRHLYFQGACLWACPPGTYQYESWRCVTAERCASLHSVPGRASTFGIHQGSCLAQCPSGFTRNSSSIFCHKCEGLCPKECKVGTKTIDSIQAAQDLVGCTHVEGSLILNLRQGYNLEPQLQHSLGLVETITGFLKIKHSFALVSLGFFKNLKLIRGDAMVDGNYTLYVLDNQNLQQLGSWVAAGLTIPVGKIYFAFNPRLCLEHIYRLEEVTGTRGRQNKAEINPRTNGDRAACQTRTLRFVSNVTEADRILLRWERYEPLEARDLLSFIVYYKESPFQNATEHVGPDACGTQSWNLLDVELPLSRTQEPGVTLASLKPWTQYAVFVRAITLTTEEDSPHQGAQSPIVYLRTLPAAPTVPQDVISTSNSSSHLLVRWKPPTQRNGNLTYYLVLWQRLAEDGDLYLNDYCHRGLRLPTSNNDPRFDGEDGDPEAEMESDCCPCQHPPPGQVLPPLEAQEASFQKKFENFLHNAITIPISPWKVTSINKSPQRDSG
Chain of Insulin receptor-related protein (Homo sapiens) (P14616 747-1297 limits assumed): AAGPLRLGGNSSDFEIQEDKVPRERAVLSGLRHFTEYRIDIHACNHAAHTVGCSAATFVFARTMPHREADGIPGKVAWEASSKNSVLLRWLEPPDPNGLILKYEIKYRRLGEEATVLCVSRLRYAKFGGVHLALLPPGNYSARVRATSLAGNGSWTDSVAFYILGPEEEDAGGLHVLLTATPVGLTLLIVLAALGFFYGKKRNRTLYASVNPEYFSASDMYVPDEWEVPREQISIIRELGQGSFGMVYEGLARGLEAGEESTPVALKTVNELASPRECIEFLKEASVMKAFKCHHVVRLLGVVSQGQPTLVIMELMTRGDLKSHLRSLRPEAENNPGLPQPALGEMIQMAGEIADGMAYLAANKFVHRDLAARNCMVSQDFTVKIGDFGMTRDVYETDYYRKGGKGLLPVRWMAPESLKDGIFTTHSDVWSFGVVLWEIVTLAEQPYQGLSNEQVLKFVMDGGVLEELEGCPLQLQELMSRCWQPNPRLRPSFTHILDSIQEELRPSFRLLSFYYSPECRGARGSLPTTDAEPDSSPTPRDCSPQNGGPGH
The target is the same in test [9]. Particulars: at 1 µM.
The target of test [10] is T1, Tyrosine-protein kinase ITK/TSK (Homo sapiens) (UniProt Q08881).
T1 sequence (whole entry): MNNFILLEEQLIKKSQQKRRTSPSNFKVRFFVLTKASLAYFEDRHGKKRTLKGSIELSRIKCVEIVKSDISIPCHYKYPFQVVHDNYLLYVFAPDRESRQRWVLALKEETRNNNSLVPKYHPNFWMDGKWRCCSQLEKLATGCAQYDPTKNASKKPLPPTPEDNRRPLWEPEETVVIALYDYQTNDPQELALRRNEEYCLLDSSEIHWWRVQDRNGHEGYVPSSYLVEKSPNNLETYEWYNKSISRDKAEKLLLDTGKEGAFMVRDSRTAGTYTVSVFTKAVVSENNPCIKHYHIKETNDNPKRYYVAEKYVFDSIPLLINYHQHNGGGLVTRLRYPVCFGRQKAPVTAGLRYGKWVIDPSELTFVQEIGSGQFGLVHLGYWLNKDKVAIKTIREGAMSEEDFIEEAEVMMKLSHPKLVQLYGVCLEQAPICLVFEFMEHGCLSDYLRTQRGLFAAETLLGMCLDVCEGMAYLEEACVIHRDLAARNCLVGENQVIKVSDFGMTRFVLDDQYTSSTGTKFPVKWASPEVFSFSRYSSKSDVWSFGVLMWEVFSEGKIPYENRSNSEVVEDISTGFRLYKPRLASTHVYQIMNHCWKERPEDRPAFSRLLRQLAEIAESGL
Particulars: at 0.1 µM.

Test [11] deals with T1, Tyrosine-protein kinase ITK/TSK (Homo sapiens). The note with it: at 1 µM.
For test [12], the target named is Tyrosine-protein kinase JAK1 (Homo sapiens) (UniProt P23458). Particulars: at 0.1 µM.
Chain of Tyrosine-protein kinase JAK1 (Homo sapiens) (P23458 whole entry): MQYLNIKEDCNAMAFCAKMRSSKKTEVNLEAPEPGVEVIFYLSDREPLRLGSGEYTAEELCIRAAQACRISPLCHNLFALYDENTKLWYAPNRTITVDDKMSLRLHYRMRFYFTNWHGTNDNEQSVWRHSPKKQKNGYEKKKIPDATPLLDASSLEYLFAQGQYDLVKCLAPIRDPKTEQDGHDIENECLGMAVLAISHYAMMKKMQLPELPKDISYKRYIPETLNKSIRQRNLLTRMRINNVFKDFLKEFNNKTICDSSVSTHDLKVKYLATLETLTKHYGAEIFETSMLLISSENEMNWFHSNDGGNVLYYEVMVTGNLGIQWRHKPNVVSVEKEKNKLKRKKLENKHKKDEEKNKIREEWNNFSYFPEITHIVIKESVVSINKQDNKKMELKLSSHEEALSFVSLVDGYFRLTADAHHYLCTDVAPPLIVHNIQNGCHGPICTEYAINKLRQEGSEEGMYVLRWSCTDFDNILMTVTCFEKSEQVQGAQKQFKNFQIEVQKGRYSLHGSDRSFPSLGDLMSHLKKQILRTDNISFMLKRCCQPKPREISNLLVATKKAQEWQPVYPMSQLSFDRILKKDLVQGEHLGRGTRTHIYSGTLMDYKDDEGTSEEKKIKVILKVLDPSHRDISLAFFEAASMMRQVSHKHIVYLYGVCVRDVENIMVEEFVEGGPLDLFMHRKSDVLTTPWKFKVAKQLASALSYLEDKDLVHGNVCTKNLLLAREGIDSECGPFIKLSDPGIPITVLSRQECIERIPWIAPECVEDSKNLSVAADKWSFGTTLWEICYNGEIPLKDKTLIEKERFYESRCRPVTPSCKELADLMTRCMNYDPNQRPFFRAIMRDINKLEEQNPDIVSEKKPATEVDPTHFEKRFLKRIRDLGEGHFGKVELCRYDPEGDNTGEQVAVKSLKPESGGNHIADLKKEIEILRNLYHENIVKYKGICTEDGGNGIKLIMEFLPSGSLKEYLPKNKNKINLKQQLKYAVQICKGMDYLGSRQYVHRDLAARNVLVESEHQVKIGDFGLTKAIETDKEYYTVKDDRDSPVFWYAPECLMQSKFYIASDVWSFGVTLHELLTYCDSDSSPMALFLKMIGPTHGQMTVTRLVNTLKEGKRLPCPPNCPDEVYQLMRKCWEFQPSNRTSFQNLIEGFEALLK
For test [13] the target is unchanged. The note with it: at 1 µM.
Test [14] addresses Tyrosine-protein kinase JAK2 (Homo sapiens) (UniProt O60674). Particulars: at 0.1 µM.
The target is the same in test [15]. The note with it: at 1 µM.
Test [16] has as its target T2, Tyrosine-protein kinase JAK3 (Homo sapiens) (UniProt P52333).
T2 sequence (whole entry): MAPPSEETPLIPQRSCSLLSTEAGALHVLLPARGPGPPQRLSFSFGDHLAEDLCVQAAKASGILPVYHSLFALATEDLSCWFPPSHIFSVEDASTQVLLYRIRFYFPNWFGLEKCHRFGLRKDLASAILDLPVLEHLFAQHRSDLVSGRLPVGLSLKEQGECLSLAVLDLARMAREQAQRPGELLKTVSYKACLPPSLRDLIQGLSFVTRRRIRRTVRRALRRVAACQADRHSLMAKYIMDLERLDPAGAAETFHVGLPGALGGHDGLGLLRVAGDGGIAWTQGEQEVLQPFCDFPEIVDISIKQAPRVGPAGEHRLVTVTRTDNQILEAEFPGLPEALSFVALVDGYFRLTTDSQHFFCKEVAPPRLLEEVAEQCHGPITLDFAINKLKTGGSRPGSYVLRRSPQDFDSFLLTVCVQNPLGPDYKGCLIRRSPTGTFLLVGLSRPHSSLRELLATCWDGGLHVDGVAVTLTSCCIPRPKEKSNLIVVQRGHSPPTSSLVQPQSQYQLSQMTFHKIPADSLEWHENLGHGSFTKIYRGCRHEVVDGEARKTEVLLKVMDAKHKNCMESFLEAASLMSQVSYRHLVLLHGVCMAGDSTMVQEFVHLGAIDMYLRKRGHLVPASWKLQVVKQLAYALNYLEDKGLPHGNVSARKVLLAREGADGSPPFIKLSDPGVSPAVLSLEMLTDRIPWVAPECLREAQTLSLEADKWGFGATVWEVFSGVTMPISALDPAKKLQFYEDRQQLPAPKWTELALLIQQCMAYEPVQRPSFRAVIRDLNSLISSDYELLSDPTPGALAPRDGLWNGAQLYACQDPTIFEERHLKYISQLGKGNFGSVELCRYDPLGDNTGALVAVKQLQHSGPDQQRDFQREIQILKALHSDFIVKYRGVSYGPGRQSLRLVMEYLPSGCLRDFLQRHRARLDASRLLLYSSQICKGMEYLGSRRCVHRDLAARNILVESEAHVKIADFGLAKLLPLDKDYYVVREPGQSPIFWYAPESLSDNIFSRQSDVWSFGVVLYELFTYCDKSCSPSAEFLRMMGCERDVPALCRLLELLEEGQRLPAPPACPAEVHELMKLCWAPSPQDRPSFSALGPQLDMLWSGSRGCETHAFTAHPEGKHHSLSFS
The note with it: at 0.1 µM.

Test [17] has as its target T2, Tyrosine-protein kinase JAK3 (Homo sapiens). The note with it: at 1 µM.
Test [18] addresses Vascular endothelial growth factor receptor 2 (Homo sapiens) (UniProt P35968). The note with it: at 0.1 µM.
The target is the same in test [19]. The note with it: at 1 µM.
Test [20] concerns the target Mast/stem cell growth factor receptor Kit (Homo sapiens) (UniProt P10721). The note with it: at 0.1 µM.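 Also: values are mean inhibition of KIT, from the GSK PKIS dataset.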

Chain of Tyrosine-protein kinase Fyn (Homo sapiens) (P06241 2-537 limits assumed): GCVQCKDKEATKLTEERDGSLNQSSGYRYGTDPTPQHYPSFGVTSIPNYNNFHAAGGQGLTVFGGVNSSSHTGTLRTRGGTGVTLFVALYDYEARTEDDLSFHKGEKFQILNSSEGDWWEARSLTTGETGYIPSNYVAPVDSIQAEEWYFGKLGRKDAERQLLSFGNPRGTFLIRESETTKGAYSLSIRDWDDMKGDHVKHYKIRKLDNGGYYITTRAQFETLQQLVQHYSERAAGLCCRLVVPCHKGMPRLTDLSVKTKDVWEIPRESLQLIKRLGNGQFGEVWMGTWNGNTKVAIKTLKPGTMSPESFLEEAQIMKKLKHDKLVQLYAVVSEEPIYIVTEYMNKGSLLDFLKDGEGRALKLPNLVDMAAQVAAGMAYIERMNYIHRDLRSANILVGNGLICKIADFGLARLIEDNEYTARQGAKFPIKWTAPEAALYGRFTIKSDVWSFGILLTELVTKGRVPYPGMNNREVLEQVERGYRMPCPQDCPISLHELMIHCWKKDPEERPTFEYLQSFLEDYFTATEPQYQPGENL
Chain of Tyrosine-protein kinase JAK2 (Homo sapiens) (O60674 whole entry): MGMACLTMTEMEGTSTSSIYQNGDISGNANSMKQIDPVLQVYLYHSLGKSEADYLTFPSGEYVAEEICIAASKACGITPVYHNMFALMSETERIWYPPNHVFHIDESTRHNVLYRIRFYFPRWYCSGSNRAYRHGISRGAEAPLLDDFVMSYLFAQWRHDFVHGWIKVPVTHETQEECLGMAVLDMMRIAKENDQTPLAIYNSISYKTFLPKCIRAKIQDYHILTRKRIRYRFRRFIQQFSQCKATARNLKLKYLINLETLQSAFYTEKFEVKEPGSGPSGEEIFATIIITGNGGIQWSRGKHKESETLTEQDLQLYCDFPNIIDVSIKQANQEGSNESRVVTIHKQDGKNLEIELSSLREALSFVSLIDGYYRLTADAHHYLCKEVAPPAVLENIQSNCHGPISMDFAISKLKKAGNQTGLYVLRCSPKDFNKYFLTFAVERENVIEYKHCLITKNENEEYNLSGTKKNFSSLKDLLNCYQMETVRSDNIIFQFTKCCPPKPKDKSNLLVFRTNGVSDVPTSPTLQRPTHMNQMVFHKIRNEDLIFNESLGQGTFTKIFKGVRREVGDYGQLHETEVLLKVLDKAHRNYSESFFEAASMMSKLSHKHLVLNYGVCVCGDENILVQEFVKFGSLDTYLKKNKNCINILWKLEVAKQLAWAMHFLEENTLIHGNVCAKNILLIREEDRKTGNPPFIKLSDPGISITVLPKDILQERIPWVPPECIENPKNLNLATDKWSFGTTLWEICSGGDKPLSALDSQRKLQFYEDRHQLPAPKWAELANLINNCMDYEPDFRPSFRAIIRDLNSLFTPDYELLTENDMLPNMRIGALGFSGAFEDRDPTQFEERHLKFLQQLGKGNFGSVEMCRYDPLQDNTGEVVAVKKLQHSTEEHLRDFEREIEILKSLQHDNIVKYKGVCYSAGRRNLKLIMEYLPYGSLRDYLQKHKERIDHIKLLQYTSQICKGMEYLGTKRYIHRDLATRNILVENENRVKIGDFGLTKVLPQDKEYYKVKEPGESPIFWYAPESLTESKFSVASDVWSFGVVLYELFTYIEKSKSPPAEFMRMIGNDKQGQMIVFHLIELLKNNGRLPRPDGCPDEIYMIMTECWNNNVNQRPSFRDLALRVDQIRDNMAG
Chain of Mast/stem cell growth factor receptor Kit (Homo sapiens) (P10721 whole entry): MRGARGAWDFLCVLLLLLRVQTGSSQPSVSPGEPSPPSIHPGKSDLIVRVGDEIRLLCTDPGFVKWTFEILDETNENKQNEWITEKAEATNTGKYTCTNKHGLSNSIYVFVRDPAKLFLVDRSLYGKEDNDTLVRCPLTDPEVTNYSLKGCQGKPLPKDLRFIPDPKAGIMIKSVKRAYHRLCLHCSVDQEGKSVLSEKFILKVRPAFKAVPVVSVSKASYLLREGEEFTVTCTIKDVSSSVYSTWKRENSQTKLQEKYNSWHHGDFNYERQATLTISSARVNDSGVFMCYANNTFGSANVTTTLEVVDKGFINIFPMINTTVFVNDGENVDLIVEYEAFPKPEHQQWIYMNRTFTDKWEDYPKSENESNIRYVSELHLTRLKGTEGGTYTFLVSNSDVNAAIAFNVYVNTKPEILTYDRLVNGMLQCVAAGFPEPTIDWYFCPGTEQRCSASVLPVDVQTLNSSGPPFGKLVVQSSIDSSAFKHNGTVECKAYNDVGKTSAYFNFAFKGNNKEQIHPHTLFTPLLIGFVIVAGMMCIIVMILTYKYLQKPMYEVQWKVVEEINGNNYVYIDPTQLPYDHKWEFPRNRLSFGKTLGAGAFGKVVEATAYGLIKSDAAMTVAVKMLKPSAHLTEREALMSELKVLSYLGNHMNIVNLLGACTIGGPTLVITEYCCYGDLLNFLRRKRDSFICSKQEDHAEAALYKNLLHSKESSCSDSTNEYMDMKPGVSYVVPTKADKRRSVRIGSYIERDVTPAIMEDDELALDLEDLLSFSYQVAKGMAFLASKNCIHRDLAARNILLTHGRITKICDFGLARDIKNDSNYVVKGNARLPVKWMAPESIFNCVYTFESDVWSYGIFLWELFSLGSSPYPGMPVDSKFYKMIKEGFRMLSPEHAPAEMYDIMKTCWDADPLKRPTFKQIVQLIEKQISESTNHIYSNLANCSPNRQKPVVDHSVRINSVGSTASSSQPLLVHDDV

Consider `Cc1ccc(C(=O)NC2CC2)cc1-c1ccc2[nH]ncc2c1`, for which the inhibition in [1] was 0.93%; in test [2], -3.84%; in [3], -2.13%; in [4], 29.6%; in test [5] it was -5.48%; in [6], 0.44%. Besides, the inhibition in test [7] was -2.94%; in test [8], -3.94%; in test [9] it was -4.42%; in [10], -2.18%; in test [11] it was -0.97%; in [12], -3.33%. Also, the inhibition in test [13] was -8.73%; in [14], -1.66%; in test [15] it was -1.51%; in test [16] it was 1.08%; in [17], 2.55%; in test [18] it was -3.15%. Further, the values for the inhibition in test [19] and in test [20] were 3.28% and -5.04%, respectively.
Take `c1ccc(Cc2nc3ccc(Nc4ncnc5ccccc45)cc3[nH]2)cc1`: the inhibition in [1] came to 5.58%; in test [2], 3.53%; in test [3], 11.5%; in test [4], 2.6%; in test [5], 3.88%; in test [6], 3.54%. Also, the inhibition in test [7] was found to be 8.19%; in test [8], 2.51%; in test [9], 3.31%; in test [10], 0.82%; in test [11], 1.07%; in test [12] it was 1.47%. The inhibition in [13] was 5.36%; in [14] it was 1.11%; in [15] it was 1.7%; in [16], -1.75%; in test [17] it was 2.4%; in test [18], 2.38%. The inhibition in [19] was determined as 5.81%; in [20], 6.44%.
Regarding `Nc1nccc(-c2c(-c3ccc(F)cc3)ncn2CCCN2CCOCC2)n1`, the inhibition in [1] amounted to 4.47%; in test [2] it was 5.16%; in test [3], 6.92%; in test [4] it was 9.8%; in test [5] it was 8.95%; in test [6], 0.02%. In addition, the inhibition in test [7] came to 3.74%; in [8] it was 2.13%; in [9], 5.23%; in [10], 1.35%; in test [11], 2.18%; in [12], 2.73%. For the same molecule, the inhibition is 17.8% in test [13]; 1.23% in test [14]; 0.43% in [15]; -0.85% in test [16]; -0.57% in test [17]; 4.12% in test [18]. The inhibition was found to be 11.2% in [19] and 3.2% in test [20].
Regarding `O=S(=O)(CCOCc1ccc(-c2ccc3ncnc(Nc4ccc(OCc5cccc(F)c5)c(Cl)c4)c3c2)o1)c1ccccc1`, the inhibition in test [1] was found to be 0.6%; in test [2], 3.81%; in test [3] it was 6.35%; in test [4], 13%; in test [5], 8.7%; in [6] it was 1.87%. Also, the inhibition in [7] is 3.13%; in test [8] it was -2.12%; in test [9], 0.31%; in [10], -0.7%; in [11] it was 1%; in [12], 1.54%. Also, the inhibition in test [13] worked out at 2.21%; in [14], 0.38%; in test [15] it was 0.42%; in test [16] it was 0.16%; in test [17] it was 2.6%; in test [18], 1.71%. Also, the inhibition in [19] amounted to 8%; in [20], 1.81%.
With `Cc1nc(-c2ccccc2)n2nc(NCCCN3CCOCC3)ncc12`, the inhibition is 4.98% in [1]; 3.98% in test [2]; 4.67% in test [3]; 3.15% in [4]; 1.6% in test [5]; 0.32% in [6]. In addition, the inhibition was 2.69% in [7]; -0.73% in test [8]; 1.44% in test [9]; 0.99% in test [10]; 1.89% in test [11]; 3.7% in test [12]. Further, the inhibition was 4.63% in test [13]; 0.5% in test [14]; 1.89% in test [15]; -2.38% in test [16]; 0.04% in test [17]; 2.59% in test [18]. The inhibition in [19] came to 5.25%; in test [20], 3.52%.
As to `NS(=O)(=O)c1ccc(N/N=C2\C(=O)Nc3ccc(Cl)cc32)cc1`, the inhibition in [1] stood at 8.06%; in [2] it was 5%; in test [3], 11.4%; in test [4], 6.7%; in [5], 4.64%; in test [6], 1.04%. Moreover, the inhibition in test [7] is 2.77%; in test [8], 3.26%; in [9] it was 3.42%; in test [10], 0.97%; in test [11], 4.1%; in test [12], 4.77%. Moreover, the inhibition in test [13] was 11.7%; in test [14] it was 1.28%; in [15], 1.55%; in test [16] it was -2.01%; in test [17] it was 1.21%; in [18], 1.7%. Besides, the inhibition in test [19] worked out at 16.9%; in [20] it was 41.3%.

For orientation: inhibition means the relative decrease from the control value, in per cent.

(Values after ChEMBL document CHEMBL1961873, “Compounds: GSK PKIS; Assays: Nanosyn kinase panel” (2012).)
